This passage reports activity change results from PubChem BioAssay AID651550 (National Center for Advancing Translational Sciences (NCATS), 2012).

About 1,100 (0.31%) of roughly 360,000 compounds were called active. This excerpt belongs to a sample that is enriched for actives. A number with no mark means an inactive call. No stated cut-off is given here; in the data, active means activity change below about -80%; inconclusive means mostly about -51% to -80%; inactive means weaker than that.
On the % scale 0 is the no-effect control and ±100 the full control effect.

In the assay the target is RAC-alpha serine/threonine-protein kinase (Homo sapiens) (UniProt P31749). The assay can be described thus: HTS Assay for Inhibitors of Akt Phophorylation: Primary Screen. To be noted: Neuro2A IGF-stimulated pAkt S473 HTRF, 20 min; at 50 µM, active compounds read low. The source says:
The serine/threonine protein kinase Akt (protein kinase B) regulates various cellular processes, including cell survival, growth, proliferation, migration and differentiation. It has been well established that Akt is activated through two essential steps involving membrane translocation and phosphorylation. Cytosolic Akt is recruited to the plasma membrane via the interaction between the PH domain and membrane PIP3 produced by phosphoinositide-3 kinase (PI3K) upon growth factor receptor stimulation. The membrane-Akt interaction results in conformational changes of Akt, enabling its activation through phosphorylation at T308 in the kinase domain and at S473 in the C-terminal hydrophobic motif by PDK1 and mTOR-rictor complex (mTORC2), respectively. […] These findings indicate that S473 phosphorylation, as an important modulator of Akt activation, may be a valuable drug target for cell growth, survival, proliferation and differentiation. These inhibitors also may have significant therapeutic potential with fewer side effects, especially for the conditions involving hyperactive Akt signaling, such as cancer and Alzheimer's disease.
To this end, a miniaturized assay was developed to be screened against the Molecular Libraries Small Molecule Repository (MLSMR).
NIH Chemical Genomics Center [NCGC]
NIH Molecular Libraries Probe Centers Network [MLPCN]
Assay Submitter (PI): Hee-Yong Kim, National Institute on Alcohol Abuse and Alcoholism
3 uL of Neuro2A cell suspension in DMEM containing 0.5% FBS and […] antibiotics mix was plated in a white solid bottom tissue culture-treated 1536-well plate (Greiner Bio-One, Monroe, NC) at 4,500 cells per well and incubated overnight at 37 deg C. 23 nL/well of compound solutions in DMSO was added with Pintool transfer (Kalypsis, San Diego, CA) at single […] final concentration. Then, the cells were stimulated with 1.5 uL of IGF (6 nM final concentration) and incubated at 37 deg C for 20 min. The reaction was terminated by the addition of 1.5 uL blocking reagent mixed with lysis buffer (1:25 correspondingly) provided with HTRF(R) Phospho Akt (Ser473) kit (Cisbio US, Bedford, MA), with following incubation for 50 min at ambient temperature. The detection HTRF conjugates from the kit were prepared according to the protocol, pre-mixed 1:1 prior to dispensing, and 2 uL/well was added with BioRAPTR FRD dispenser (Beckman Coulter). The assay plates were incubated for 24 hours at ambient temperature, and the HTRF fluorescence was measured using Envision plate reader (PerkinElmer) with excitation at 330nm, emission at 615nm (Eu(3)-Cryptate donor signal) and 665nm (d2 acceptor signal). The ratio of […] was calculated for each well.
(In general: In TR-FRET formats the signal depends on donor and acceptor labels being close together.)
Turning to `O=C(NC(=O)c1ccc(Cl)c(Cl)c1)OC1CCS(=O)(=O)C1` (stereo not given), the activity change result is “inactive”.
In the case of `c1ccc(CSc2ncnc3c2sc2nc(N4CCOCC4)c4c(c23)CCCC4)cc1`, the activity change is -92.8% (active).
With `COCCNC(=O)C1C(=O)Nc2ccccc2C(=O)N1c1ccc2c(c1)OCCO2` (stereo not given) the entry was “inactive”.
With `Cc1ccc(S(=O)(=O)N(CC(=O)N2CCc3ccccc3C2)c2cccc(Cl)c2)cc1` the entry was “inactive”; with `CCOc1ccc(N(CC(=O)NCc2ccc(OC)cc2)S(=O)(=O)c2c(C)noc2C)cc1`, -134% (active); with `CC(=O)c1c(C)[nH]c(C(=O)N2CCN(S(=O)(=O)c3ccc(F)c(F)c3)CC2)c1C`, “inactive”.
With `CCOC(=O)[C@]12CCCC=C1N(CCC1=CCCCC1)C(=O)[C@H](CC(=O)N1CCCCC1)C2` the entry was “inactive”.
Turning to `Nc1nc2ncccn2c1-c1ccccc1`, the activity change result was “inactive”.
With `Cc1ccc2c(c1)N(CC(=O)N(Cc1ccccn1)Cc1ccco1)C(=O)C(C(C)C)O2` (stereo not given) the figure was 1.92%; with `Cc1cc(Br)cn2c(Cc3ccccc3C(F)(F)F)c(-c3ccc(Cl)cc3)nc12`, “inactive”.
With `CC(CN1CCCCC1)OC(=O)c1ccccc1Cl` (stereo not given) the figure was -96.5% (active).
With `COc1ccccc1NC(=O)C1CCCN1S(=O)(=O)c1ccc(Cl)cc1` (stereo not given) the entry was “inactive”; with `Cc1ccc2c(C)c(C(=O)N3CCN(c4ccncc4)CC3)oc2c1C`, “inactive”.
Regarding `Cc1cc(=O)n2nc(N3CCC(C(=O)Nc4c(F)c(F)c(F)c(F)c4F)CC3)sc2n1`, the activity change entry was “inactive”.
With `CCCCC[C@H](C)N1C[C@@H](COCc2ccccc2)Oc2cc(N3CC[C@@H](N(C)C)C3)ccc2S1(=O)=O` the entry was “inactive”.
For `COc1cccc(-n2cc3c(c2-c2ccccc2)c(=O)n(C)c(=O)n3C)c1`, the activity change is -16.8%.
With `CCOC(=O)c1sc(NC(=O)CCN2CCOCC2)c(C(=O)OCC)c1C` the figure was -80.1% (active).
Consider `CCCCCNC(=O)C1C(=O)Nc2ccccc2C(=O)N1C(C)(C)C` (stereo not given), for which the activity change entry was “inactive”.
With `COc1c(Br)cc2c(C)c(C(=O)N3CCOCC3)oc2c1Br` the figure was -114% (active); with `CSc1nc2c(c(=O)[nH]1)C(c1cccc(Cl)c1Cl)CC(=O)N2` (stereo not given), “inactive”.
With `COC(=O)c1ccc2nc(-c3ccc(F)cc3)c(Cc3ccc(C)cc3)n2c1` the entry was “inactive”.
With `O=C(CN1C(=O)NC2(CCCCCC2)C1=O)NC1CC1` the entry was “inactive”; with `COC(=O)[C@@]12C[C@@H](CC(=O)NCCCCc3ccccc3)C(=O)N(Cc3ccccc3)C1=CCC(C)(C)C2`, “inactive”.
As for `COC(=O)[C@]12CCCCC=C1N(Cc1ccc(Cl)cc1Cl)C(=O)[C@H](CC(=O)NCc1cccc3ccccc13)C2`, the activity change entry is “inactive”.
With `COc1cc2ccccc2cc1C(=O)Nc1ccccc1C` the entry was “inactive”; with `Cc1ccccc1Nc1nnc(C)c(=O)[nH]1`, -109% (active).
With `COc1ccc(C(=O)NC2CCN(C(=O)Nc3ccc(F)cc3)CC2)cc1` the entry was “inactive”.
With `CSCCC(C(=O)NC(C)(C)C)n1c(-c2ccccc2)nc2ccccc21` (stereo not given) the entry was “inactive”; with `O=C(C[C@H]1CC[C@@H](NC(=O)c2ccncc2)[C@@H](CO)O1)NCC1CC1`, “inactive”.
For the compound `NS(=O)(=O)c1ccc(CCNC(=O)NC2CCCCC2)cc1`, the activity change result was “inactive”.
